# Assay results: the supplement of paper PMC6555819
# How the values were obtained:
# Assay in all cases: PBM binding z-score (relative to random genomic background probes); higher = stronger binding; sequences stand for … in GC…GCGATTGACAGCGTAGAATGAAGG
# [1] = system: PPARg:RXRa DBDmut IVT, anti-RXR (DBD mutation: RXRa K156A/R161A, NR concentration 270 nM, RXRa partner concentration 90 nM)
# How it was run: (§1)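 Custom Agilent 4×180K protein-binding microarrays carried double-stranded probes, each with a 34-nt variable region. These regions held direct-repeat seeds, single-nucleotide variants, half-site ablations and random human genomic background sequences. Ligand-free nuclear receptor dimers were incubated on the arrays for 1 h, antibodies against each partner (one per run) detected binding, and scanned fluorescence was regression-normalized. Binding z-scores take the random background probes as reference.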
# [2] = system: PPARg:RXRa IVT, anti-PPARg (NR concentration 270 nM, RXRa partner concentration 90 nM)
# How it was run: as §1
# [3] = system: PPARg DBDmut:RXRa IVT, anti-PPARg (DBD mutation: PPARg1 K132A/R137A, NR concentration 270 nM, RXRa partner concentration 90 nM)
# How it was run: as §1
# [4] = system: PPARg DBDmut IVT, anti-PPARg (DBD mutation: PPARg1 K132A/R137A, NR concentration 270 nM)
# How it was run: as §1
# [5] = system: PPARg homodimer (NR concentration 180 nM)
# How it was run: as §1
# [6] = system: PXR:RXRa (NR concentration 270 nM, RXRa partner concentration 90 nM)
# How it was run: as §1
# [7] = system: PXR homodimer (NR concentration 270 nM)
# How it was run: as §1
# [8] = system: RARa:RXR (NR concentration 270 nM, RXRa partner concentration 90 nM)
# How it was run: as §1
# [9] = system: RARa homodimer (NR concentration 270 nM)
# How it was run: as §1
# [10] = system: RARb:RXRa (NR concentration 270 nM, RXRa partner concentration 90 nM)
# How it was run: as §1
Sequence,PBM binding z-score [1],PBM binding z-score [2],PBM binding z-score [3],PBM binding z-score [4],PBM binding z-score [5],PBM binding z-score [6],PBM binding z-score [7],PBM binding z-score [8],PBM binding z-score [9],PBM binding z-score [10]
GGTACAGGGTCAGCTAGAGGCCAGAGTATGGAAA,0.482,2.29,0.521,-0.216,2.93,3.37,0.15,4.88,0.0993,4.22
CCTGCTAGGTCGATGGTCAGCTAAAGCAGCTCGC,0.713,0.603,-1.63,-0.626,-0.348,-0.314,-0.494,-0.143,-0.87,1.03
AATACTGGGTCATCGTAGGCCAGAGTACGCACAG,6.46,6.97,1.65,2.15,1.67,2.44,0.428,2.35,0.903,3.49
GCTAGCAGGCCATTTGGGTCAATCAATGACGGGC,1.77,1.92,-1.29,-0.902,-0.569,0.511,0.261,0.95,-0.573,1.3
TGACAAAGTTCAAAGGTAACGTAAGTATCCACAC,-0.278,2.4,1.51,0.842,2.31,5.44,2.44,6.2,1.36,5.01
GCTCGTAGGACAAGGTCAGAGCTTTGTCCGTAGA,0.0127,1.08,-1.37,-1.3,0.722,1.63,-0.493,2.13,-1.71,3.16
TGAATGAGGTTATAAGATCTGGGAACGTTGCAAA,1.24,1.57,0.727,-0.0307,0.305,0.714,-0.0184,1.12,0.0804,1.07
CCTCGTAGGACAACAGGAGGTCAGAGCTGCCAGA,0.397,0.633,-0.938,-1.38,1.75,2.08,0.26,2.37,0.699,2.56
TCATATAGGTAATACAGGTGAAATTCGGCATCTA,3.87,2.95,1.39,1.39,1.02,0.776,0.431,1.2,1.76,0.602
CCTATTAGTTGACCATAAGGGTAACCGAAGCTCG,0.609,0.727,0.109,1.15,1.86,0.536,1.04,0.834,2.48,1.06
CAGTCTAGGTCAGGGCCAGTATAGGAGGAACGTT,5.44,4.91,0.454,-0.134,1.53,0.376,0.305,1.2,0.439,3.48
CCGACTGGGGAAAGGTTACCATAACGCACAGCCA,0.181,0.852,-0.712,-0.726,1.01,1.26,0.0491,1.9,0.439,1.74
CCCACTGGGCCAAAGGTCATTGATTCCAATGCTC,4.77,6.2,0.334,-0.118,3.86,5.36,1.81,6.34,1.99,4.39
GCTTGTAGATCAAGGTTCAGAAAGACTAAGCTAA,1.07,1.53,0.321,-0.08,-0.171,0.124,-0.087,0.533,-0.997,0.339
TAGCCTAGCTCATGGGCCAGTATACCACGCGAAC,-1.04,-0.618,0.0751,-0.524,-0.407,-0.739,-0.677,-0.584,-0.475,-0.413
TTACCAAGGTGAAGGTCATTGATCCCTCTGTAGA,2.03,4.57,1.28,-0.00818,2.06,3.74,0.712,3.95,0.469,3.88
ACAGACAGGTGCGTGAAGGTAACTCAGCTGGACG,-0.935,-0.58,0.0563,-0.077,-0.238,-0.583,-0.495,-0.585,-0.862,-0.307
TAGCCTAGGTCATTGGGCCAGTCTAGTACGCATC,2.31,3.52,-0.286,-0.617,1.58,1.19,-0.0454,1.82,-0.767,3.53
CTCGAAAGGACGGTTGAGGTGAGTATACGGATAA,-0.361,-0.0316,0.142,0.0698,-0.218,0.0192,0.134,0.512,-0.448,0.634
ACTCGAAGGACAAAGGTCAGAGCTACGCCAGTGA,0.648,3.42,-0.0022,-0.263,2.57,3.58,0.743,4.28,0.861,4.7
ATCGAAAGGTCGAGGTGAGTATGGAGAAAGGGAA,0.289,2.45,0.568,0.731,1.64,2.3,0.205,2.72,0.528,3.95
CCTTATGGGTCAAGGTTATAGCACGGGTGGTACG,4.52,5.46,1.19,0.531,2.47,2.43,0.248,3.32,0.847,3.63
GCGACTGGGGCAAAGCATGTTACCATAAGGTTGG,4.73,3.23,-0.245,-0.674,0.0632,-0.48,-0.713,-0.255,-1.06,0.551
CGAACGAGGGCATGAATTGATAGCAAATGCCGAT,2.65,1.53,0.103,-0.47,0.00872,0.118,-0.261,0.259,-0.227,1.72
AGAATGAGGTTAAGAGCAGGGAAACAGAATACAT,2.72,2.37,0.618,0.293,0.456,1.09,0.121,1.69,-0.0125,1.71

Sequence,PBM binding z-score [1],PBM binding z-score [2],PBM binding z-score [3],PBM binding z-score [4],PBM binding z-score [5],PBM binding z-score [6],PBM binding z-score [7],PBM binding z-score [8],PBM binding z-score [9],PBM binding z-score [10]
TCTCGGAGGACACGAAAGGTCATAGCTCGACATC,2.17,2.14,1.29,0.408,3.48,5.31,1.81,5.39,1.62,4.26
TCTATTAGTTGAAGAGCAACCGACGAGTCCGTTT,2.11,-0.0307,-0.198,0.372,0.184,0.265,0.467,-0.0573,0.544,0.129
TCTAATTGGTCACGGAGGTCACACACGACGGGTA,2.78,4.04,1.67,1.69,3.37,4.81,1.7,4.76,2.23,4.2
GGAACGCGGGCAAAGTTGATAGCATCTGTCGACG,0.331,0.502,-0.831,-0.512,-0.0903,-0.43,-0.509,0.0758,-0.689,0.414
ACAGATAGGTGAGTGAAGGTAACTCAGCTGGACG,1.53,1.14,0.306,-0.218,0.357,-0.303,-0.159,0.0919,-0.566,0.558
GCACGGAGGACAAGGTCAGAGCTTTGTCCGTAGA,-0.0936,0.429,-1.21,-1.21,0.85,1.72,-0.197,2.03,-0.486,3.27
CCTAGTTGGTCAGGAGGTCGCACACCGGATATGA,0.576,1.51,-0.0553,-0.0724,1.86,1.24,0.681,1.59,1.17,1.98
CGAACTAGGTCAAGGACCGTGAATCTCCGCACGC,7.68,8.18,4.94,0.945,0.756,0.773,-0.365,1.63,-0.219,3.8
ATCTCTAGGTAACCAGGTTCAGTGAATGCCGAAC,3.75,3.09,0.459,0.795,1.07,0.948,0.388,0.808,0.438,0.668
CGTCCAAGGTCAATGCTAGGGCAGTGAAAGCATT,2.64,3.52,0.232,-0.81,2.06,3.68,0.492,4.3,-0.245,5.2
CCTACCGGGCCAAAGGTCATTGATTCCAATGCTC,0.996,4.7,-0.596,-1.68,3.08,5.32,1.52,6.45,0.836,4.35
ATAATGAGGTTAAGATCAGGGAAACAGAATACAT,3.08,3.32,1.83,1.92,1.15,1.31,0.654,2.22,0.709,2.22
CGAACTAAGTCAGAACAGGACAGTGAAGGATGAT,0.607,0.0567,0.659,0.276,0.404,-0.17,0.204,0.137,0.452,-0.103
ATCTCTAGGTAAAGATAGTTCAATGAATGCAAAT,2.11,1.74,1.55,1.22,0.945,1.65,1.02,0.946,1.4,1.07
ATACCAGGGTGATCGTGAGGTCGTTGATACTAAC,0.0988,1.34,0.464,0.118,1.12,3.24,1.47,2.44,0.625,1.23
CGTCCAAGGTCAGAGAGGTTAGTGAATGCCGAGT,2.24,2.47,-0.113,-0.422,2.06,3.93,4.8,3.47,0.223,4.7
GATACAGGGTCAAGGACAGAGTACGCGTATTGAT,3.11,3.89,1.4,0.618,2.51,3.92,0.786,4.72,1.69,4.52
CCTCCTGGGCCATTCAGAGGTCATTGATCATATG,0.035,1.4,-0.946,-1.05,2.13,4.87,2.7,4.93,0.138,3.04
GAACCAAGGTGAATAGGTCGTTGATGAGTAGGCG,1.81,2.56,-0.234,-0.27,0.411,0.765,-0.0642,1.68,-0.0573,1.95
AGAACGAAGGCAATGAGTTGATAGCACGGGTGGC,-0.602,-0.376,0.0932,-0.515,-1.7,-0.512,-0.132,-0.69,-0.881,-0.477
GCCTACGGGTCAAAGGTTATAGCATGAATAGAAT,2.12,4.99,1.03,0.485,1.95,6.12,0.219,8.24,0.254,4.34
CCTCGGAGGACAACAGGAGGTCCGAGCTGCCAGA,-0.427,-0.95,-1.85,-2.01,-0.576,-0.914,-0.768,-0.793,-0.318,1.1
CCTGCCAGGTCAATGGTCAGCTAAAGCAGCTCGC,1.49,2.41,-0.936,-1.59,0.763,1.6,-0.223,1.96,-0.54,3.66
CCTTACGGGTCACTAGGTTATAGCACGACGAGCG,4.54,5.69,1.5,0.896,2.59,2.84,-0.213,3.7,0.907,3.7
